Results published in PubChem BioAssay (EPA / NIEHS).
Results filed as inconclusive are left out. Activity calls are given as the source filed them. How the source made its calls: active means hit-call score of the fitted dose curve at least 0.9, where 1 is the maximum; inconclusive means response in the unintended direction; inactive means score below 0.9.

These molecules were tested against sheep Cyclooxygenase-1 (Cox1), PTGS1 (gene 443551) (UniProt P05979) (assay: NVS_ENZ_oCOX1: NovaScreen (NVS) Enzymatic Assay for sheep Cyclooxygenase-1 (Cox1) (AID 2283239);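 further: actives reduce cyclooxygenase activity so potencies are for inhibitors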).
Sequence of sheep Cyclooxygenase-1 (Cox1), PTGS1 (gene 443551) (P05979 whole entry, looked up): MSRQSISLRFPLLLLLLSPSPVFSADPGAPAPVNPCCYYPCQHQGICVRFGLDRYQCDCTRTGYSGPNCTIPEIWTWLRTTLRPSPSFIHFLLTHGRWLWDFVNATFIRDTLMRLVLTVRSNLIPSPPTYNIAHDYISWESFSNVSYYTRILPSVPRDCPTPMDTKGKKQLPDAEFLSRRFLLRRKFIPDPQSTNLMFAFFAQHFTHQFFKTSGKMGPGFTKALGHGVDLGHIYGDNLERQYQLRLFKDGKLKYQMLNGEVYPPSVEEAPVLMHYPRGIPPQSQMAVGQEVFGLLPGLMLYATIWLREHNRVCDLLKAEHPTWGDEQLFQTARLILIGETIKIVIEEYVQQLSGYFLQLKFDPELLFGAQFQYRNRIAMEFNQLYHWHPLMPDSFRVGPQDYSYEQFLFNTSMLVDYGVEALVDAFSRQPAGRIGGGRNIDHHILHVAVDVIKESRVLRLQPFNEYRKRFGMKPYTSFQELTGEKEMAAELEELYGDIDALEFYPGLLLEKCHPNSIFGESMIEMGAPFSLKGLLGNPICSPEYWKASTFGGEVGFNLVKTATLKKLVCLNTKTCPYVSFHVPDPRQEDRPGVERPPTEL
Description: NVS_ENZ_oCOX1 is a biochemical, single-readout assay that uses extracted gene-proteins from Ovine seminal vesicles in a tissue-based cell-free assay. Measurements were taken 0.66 hour after chemical dosing in a 96-well plate.NVS_ENZ_oCOX1 is one of one assay component(s) measured or calculated from the NVS_ENZ_oCOX1 assay. It is designed to make measurements of enzyme activity, a form of enzyme reporter, as detected with absorbance signals by Colorimetric technology.Data from the assay component NVS_ENZ_oCOX1 was analyzed into 1 assay endpoint. This assay endpoint, NVS_ENZ_oCOX1, was analyzed in the positive analysis fitting direction relative to DMSO as the negative control and baseline of activity. Using a type of enzyme reporter, loss-of-signal activity can be used to understand changes in the enzymatic activity as they relate to the gene PTGS1. Furthermore, this assay endpoint can be referred to as a primary readout, because this assay has produced multiple assay endpoints where this one serves a enzymatic activity function. To generalize the intended target to other relatable targets, this assay endpoint is annotated to the oxidoreductase intended target family, where the subfamily is cyclooxygenase.
Binding assays used specific radioligands (tritiated, iodinated) with non-radioactive competitive displacement ligands in agonist or antagonist protocols (as indicated) and various reference compounds and inhibitors to titrate specific binding to receptors and transporters. Most enzyme assays (CYPs, kinases, phosphatases, proteases, HDACs) used recombinant protein and specific substrates (fluorescence mostly, some colorimetric and radioactive) and inhibitors, followed by a biochemical separation of substrate and product. All assays for the biochemical HTS were initially run in duplicate at a single concentration (10 uM for CYP450 assays and 25 uM for all others). […] Each assay was run with positive and negative controls, and concurrent controls on every plate. The follow-up (secondary) screen tested active chemical-pairs in concentration series, as well as a few additional assays not tested in the primary screen, some selected negative inactives, and several cases re-run in the concentration series for confirmatory purposes.
In the case of CC=Cc1ccc(O)c(OC)c1, the outcome is reported as “inactive”. With CCCCCCC(=O)OCC the outcome was “inactive”. For CCOC(=O)C(C)(C)Oc1ccc(Cl)cc1, the outcome was “inactive”. In the case of CC(=O)OC/C=C(\C)CCC=C(C)C, the AC50 is reported as 8.78 µM (active). In the case of Cc1ccc(Cl)cc1, the outcome is reported as “inactive”. For COc1cc(-c2nc(NC(=O)c3cc4cc(C)cc(C)c4n3CC(=O)O)sc2CCC2CCCCC2)c(OC)cc1Cl, the AC50 was 4 µM (active). For Nc1ccccc1N, the outcome was “inactive”. COc1ccc(C)cc1N was tested, and the AC50 was 10.7 µM (active). In the case of Nc1nc(N)c2nc(CNc3ccc(C(=O)N[C@@H](CCC(=O)O)C(=O)O)cc3)cnc2n1, the AC50 is reported as 1.66 µM (active). With CC(=O)Oc1ccccc1C(=O)O the outcome was “inactive”. CCCCC(CC)COC(=O)CC(C(=O)OCC(CC)CCCC)S(=O)(=O)O (stereo not drawn) was tested, and the AC50 was 6.53 µM (active). With O=[N+]([O-])C(CO)(CO)CO the outcome was “inactive”. For CC1=C(/C=C/C(C)=C/C=C/C(C)=C/CO)C(C)(C)CCC1, the AC50 was 17.9 µM (active).
